Measurements from PubChem BioAssay (Tox21).
Several values for one entry are separate records, joined by “and”; a condition that tells them apart may be missing. Equal entries are not always repeated. Records with an inconclusive call do not appear. Activity calls are given as the source filed them. Unless noted, the call rests on the fitted dose curve; in most records, active means well fitted curve in the direction sought with a large enough effect in the repeat runs; inconclusive means weak or mixed curves; inactive means no such curve, though single readings can be large; an effect the other way counts as inactive or inconclusive.

Key:
[1] = qHTS assay to test for compound auto fluorescence at 535 nm (green) in HEK293 cells (AID 720680)
[2] = qHTS assay to test for compound auto fluorescence at 535 nm (green) in HEK293 cell free culture (AID 720682)
Method in brief: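 Green-label autofluorescence (485 nm excitation, 535 nm emission) measured on compound added to cell-free culture medium (DMEM, 10% FBS). Output is expressed relative to fluorescein.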

[3] = qHTS assay to test for compound auto fluorescence at 590 nm (red) in HEK293 cell free culture (AID 720683)
Method in brief: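 Tox21 10K library compounds were pinned into cell-free DMEM with 10% FBS and fluorescence was read at excitation 540 nm. Activity is expressed as Rose Bengal sodium equivalency.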

[4] = qHTS assay to test for compound auto fluorescence at 590 nm (red) in HepG2 cell free culture (AID 720684)
Method in brief: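 Ex 540 / Em 590 nm read of compound in cell-free MEM (10% FBS). Rose Bengal sodium reference.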

[5] = qHTS assay to test for compound auto fluorescence at 460 nm (blue) in HepG2 cell free culture (AID 720685)
Method in brief: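 Cell-free plates of MEM plus 10% FBS received 23 nL compound or DMSO vehicle; blue-channel (405/460 nm) intensity scored against triamterene as reference fluorophore.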

[6] = qHTS assay to test for compound auto fluorescence at 535 nm (green) in HepG2 cell free culture (AID 720686)
[7] = qHTS assay to test for compound auto fluorescence at 460 nm (blue) in HepG2 cells (AID 720687)
Method in brief: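 Cells (2,000/well in MEM with 10% FBS) attached overnight at 37 C, then were exposed to compound or DMSO for 1 hr at 37 C, 5% CO2. Fluorescence read at Ex/Em 405/460 nm, expressed as triamterene-equivalent signal.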

[8] = target: Glucocorticoid receptor (Homo sapiens) (UniProt P04150); test: qHTS assay to identify small molecule agonists of the glucocorticoid receptor (GR) signaling pathway (AID 720691; active means well fitted activation curve with a large enough effect in the signal ratio in the repeat runs, not every such curve was filed as active; the % refers to the signal ratio)
Chain of Glucocorticoid receptor (Homo sapiens) (P04150 whole entry, looked up): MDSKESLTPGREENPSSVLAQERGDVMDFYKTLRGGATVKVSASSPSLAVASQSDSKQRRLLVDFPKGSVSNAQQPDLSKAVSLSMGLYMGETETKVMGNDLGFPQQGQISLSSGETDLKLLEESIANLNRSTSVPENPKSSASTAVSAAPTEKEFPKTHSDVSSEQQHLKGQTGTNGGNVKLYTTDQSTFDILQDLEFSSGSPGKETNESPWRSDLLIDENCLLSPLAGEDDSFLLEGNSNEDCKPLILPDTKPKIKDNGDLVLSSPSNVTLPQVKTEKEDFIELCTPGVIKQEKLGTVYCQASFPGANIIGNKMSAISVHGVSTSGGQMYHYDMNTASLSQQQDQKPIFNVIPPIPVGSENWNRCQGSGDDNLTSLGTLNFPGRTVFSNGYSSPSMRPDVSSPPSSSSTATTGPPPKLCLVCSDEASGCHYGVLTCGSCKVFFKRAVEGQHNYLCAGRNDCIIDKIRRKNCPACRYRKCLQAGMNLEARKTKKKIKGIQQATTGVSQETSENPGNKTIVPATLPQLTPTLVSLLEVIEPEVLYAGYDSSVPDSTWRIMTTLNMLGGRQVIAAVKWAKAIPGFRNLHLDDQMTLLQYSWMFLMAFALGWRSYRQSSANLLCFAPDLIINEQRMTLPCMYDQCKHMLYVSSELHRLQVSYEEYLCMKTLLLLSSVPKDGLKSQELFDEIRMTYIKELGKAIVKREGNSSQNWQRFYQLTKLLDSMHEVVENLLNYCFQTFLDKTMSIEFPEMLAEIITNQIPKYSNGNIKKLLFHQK
Method in brief: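 Agonist-mode qHTS in HeLa cells stably expressing a glucocorticoid-response-element beta-lactamase reporter. Fluorescence intensity read with FRET substrate (2 h, room temperature) after 18 h compound treatment at 37 C.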

[9] = target: Glucocorticoid receptor (Homo sapiens) (UniProt P04150); test: qHTS assay to identify small molecule antagonists of the glucocorticoid receptor (GR) signaling pathway (AID 720692; active means well fitted inhibition curve with a large enough effect in the signal ratio in the repeat runs, not every such curve was filed as active; the % refers to the signal ratio)
Method in brief: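 Inhibition of dexamethasone-driven (5 nM final) beta-lactamase expression was measured in GRE-reporter HeLa cells over 18 h at 37C. Fluorescence was read after 2 h with the B/G FRET substrate at room temperature.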

[10] = qHTS assay to identify small molecule antagonists of the glucocorticoid receptor (GR) signaling pathway - cell viability counter screen (AID 720693); further: nearly all actives have a fitted effect of over 55% in size
[11] = qHTS assay for identifying genotoxic compounds that show differential cytotoxicity against isogenic chicken DT40 cell lines with known DNA damage response pathways - wild type cell line (AID 743012); further: nearly all actives have a fitted effect of over 60% in size; further: potency means the concentration at half of the fitted maximal effect
Method in brief: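 Viability by ATP luminescence (CellTiter-Glo, 30 min RT) after 40 h compound treatment at 37 C/5% CO2, using 300 parental DNA repair-proficient DT40 cells per well.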

[12] = qHTS assay for identifying genotoxic compounds that show differential cytotoxicity against isogenic chicken DT40 cell lines with known DNA damage response pathways - Rev3 mutant cell line (AID 743014); further: nearly all actives have a fitted effect of over 55% in size; further: potency means the concentration at half of the fitted maximal effect
[13] = qHTS assay for identifying genotoxic compounds that show differential cytotoxicity against isogenic chicken DT40 cell lines with known DNA damage response pathways - Rad54/Ku70 mutant cell line (AID 743015); further: nearly all actives have a fitted effect of over 60% in size; further: potency means the concentration at half of the fitted maximal effect
[14] = qHTS assay to identify small molecule antagonists of the androgen receptor (AR) signaling pathway - cell viability counter screen (AID 743033; further: nearly all actives have a fitted effect of over 45% in size)
[15] = target: Androgen receptor (Homo sapiens) (UniProt P10275); test: qHTS assay to identify small molecule antagonists of the androgen receptor (AR) signaling pathway (AID 743035; active means well fitted inhibition curve with a large enough effect in the signal ratio in the repeat runs, not every such curve was filed as active; the % refers to the signal ratio)
Chain of Androgen receptor (Homo sapiens) (P10275 whole entry, looked up): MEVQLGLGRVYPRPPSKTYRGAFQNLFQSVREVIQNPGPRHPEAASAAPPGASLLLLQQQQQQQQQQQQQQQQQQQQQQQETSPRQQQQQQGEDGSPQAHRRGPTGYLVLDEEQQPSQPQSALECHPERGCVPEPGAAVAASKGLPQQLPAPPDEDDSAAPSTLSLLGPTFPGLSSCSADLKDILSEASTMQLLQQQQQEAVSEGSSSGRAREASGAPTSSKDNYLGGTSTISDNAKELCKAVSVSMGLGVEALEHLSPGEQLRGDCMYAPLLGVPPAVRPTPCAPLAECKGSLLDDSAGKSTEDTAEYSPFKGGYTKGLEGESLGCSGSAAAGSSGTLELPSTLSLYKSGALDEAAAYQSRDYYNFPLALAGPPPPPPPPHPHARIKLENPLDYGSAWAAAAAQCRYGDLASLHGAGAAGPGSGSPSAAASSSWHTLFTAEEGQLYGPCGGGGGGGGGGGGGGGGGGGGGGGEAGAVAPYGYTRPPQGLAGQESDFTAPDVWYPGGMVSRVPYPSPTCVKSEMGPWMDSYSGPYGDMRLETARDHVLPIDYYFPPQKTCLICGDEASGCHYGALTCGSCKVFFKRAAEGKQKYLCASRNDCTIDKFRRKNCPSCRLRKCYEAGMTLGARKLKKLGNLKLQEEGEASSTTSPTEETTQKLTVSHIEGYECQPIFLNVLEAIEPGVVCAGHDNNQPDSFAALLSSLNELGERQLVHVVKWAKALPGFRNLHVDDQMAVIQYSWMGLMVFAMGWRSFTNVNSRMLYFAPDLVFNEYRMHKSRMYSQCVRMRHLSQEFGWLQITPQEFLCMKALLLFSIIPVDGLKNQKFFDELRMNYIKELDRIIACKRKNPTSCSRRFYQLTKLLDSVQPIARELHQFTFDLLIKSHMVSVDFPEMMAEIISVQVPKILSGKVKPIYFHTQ
Method in brief: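 Antagonist mode: AR-bla HEK293 cells co-treated with test compounds and agonist R1881 for 16 h at 37C, 5% CO2. Beta-lactamase activity read as FRET fluorescence after 2 h room-temperature substrate loading.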

[16] = target: Androgen receptor (Homo sapiens) (UniProt P10275); test: qHTS assay to identify small molecule agonists of the androgen receptor (AR) signaling pathway using the MDA cell line (AID 743040; further: nearly all actives have a fitted effect of over 20% in size)
Method in brief: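 Cell-based luciferase reporter: MDA-kb2, MMTV promoter (AR + GR response elements). 16 h compound exposure at 37C; ONE-Glo, 30 min RT, luminescence.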

[17] = qHTS assay to identify small molecule antagonists of the androgen receptor (AR) signaling pathway using the MDA cell line - cell viability counter screen (AID 743041; further: nearly all actives have a fitted effect of over 45% in size)
Method in brief: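 In this qHTS counter assay, fluorescence intensity after CellTiter-Fluor addition indicated viability of MDA-kb2 AR-luc cells given compounds and R1881 for 16 h at 37C.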

[18] = target: Androgen receptor (Homo sapiens) (UniProt P10275); test: qHTS assay to identify small molecule antagonists of the androgen receptor (AR) signaling pathway using the MDA cell line (AID 743042; further: nearly all actives have a fitted effect of over 55% in size)
Method in brief: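 MDA-kb2 cells (human breast carcinoma, stably carrying an MMTV-luciferase reporter responsive to AR and GR) were plated at 3,000 cells/well and preincubated 5 hr at 37C, then given compound plus R1881 agonist for 16 h. ONE-Glo luminescence was read.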

[19] = qHTS assay to identify small molecule antagonists of the thyroid receptor (TR) signaling pathway - cell viability counter screen (AID 743064); further: nearly all actives have a fitted effect of over 50% in size; further: potency means the concentration at half of the fitted maximal effect
Method in brief: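 GH3.TRE-Luc rat pituitary cells dosed after 4 hr plating, co-stimulated with T3 at 1 nM final, incubated 23.5 h at 37 C. Viability measured in the same wells by CellTiter-Fluor fluorescence after 30 min further at 37 C.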

[20] = qHTS assay to test for compound auto fluorescence at 460 nm (blue) in HEK293 cell free culture (AID 720681)
Method in brief: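 Test compounds were pinned into cell-free culture medium (DMEM with 10% FBS) and fluorescence was read directly at Ex/Em 405/460 nm. Signals were expressed as fluorescence equivalents of triamterene, with DMSO vehicle as control.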

Measured: Potency

CCCCOCCOC(=O)COc1cc(Cl)c(Cl)cc1Cl
inactive: [1] | [2] | [3] | [4] | [5] | [6] | [7] | [8] | [9] | [10] | [11] | [12] | [13] | [14] | [15] | [16] | [17] | [18]

C=CC(=O)OCCCl
inactive: [1] | [2] | [3] | [4] | [6] | [7] | [10] | [14] | [17]

Nc1c2c(nc3c1CCC3)CCCC2
inactive: [1] | [2] | [3] | [4] | [6] | [7] | [10] | [11] | [12] | [13] | [14] | [16] | [18]

NCCCC(N)(C(=O)O)C(F)F (stereo not drawn)
inactive: [1] | [2] | [3] | [4] | [5] | [6] | [7] | [8] | [9] | [10] | [11] | [12] | [13] | [14] | [17]

CC(=O)Nc1ccc(OCC(O)CNC(C)C)cc1 (stereo not drawn)
inactive: [1] | [2] | [3] | [4] | [5] | [6] | [7] | [8] | [9] | [10] | [11] | [13] | [14] | [17] | [19]

O=S(=O)(O)c1cccc2ccccc12
inactive: [1] | [2] | [4] | [6] | [7] | [8] | [10] | [11] | [12] | [13] | [14] | [17] | [19]

O=[N+]([O-])c1ccc(/C=N\O)o1
inactive: [1] | [2] | [4] | [6] | [7] | [8] | [9] | [10] | [14] | [17] | [19]

Nc1ccn([C@@H]2O[C@H](CO)[C@@H](O)C2O)c(=O)n1 (stereo partly drawn)
inactive: [1] | [2] | [3] | [4] | [5] | [6] | [7] | [10] | [14] | [17]
active: [11] 298 nM and 193 nM | [12] 266 nM and 172 nM | [13] 376 nM and 172 nM | [19] 531 nM and 486 nM

CCC(C)(CCCC(C)C)OC(C)=O (stereo not drawn)
inactive: [20] | [2] | [3] | [4] | [5] | [6] | [7] | [8] | [9] | [10] | [11] | [12] | [13] | [14] | [19]

CC(C#N)(CCC(=O)O)N=NC(C)(C#N)CCC(=O)O (stereo not drawn)
inactive: [1] | [2] | [4] | [5] | [6] | [7] | [8] | [9] | [10] | [11] | [12] | [13] | [14] | [17] | [19]

CC(C)CC(C)(N)C#N (stereo not drawn)
inactive: [1] | [2] | [3] | [4] | [5] | [6] | [7] | [11] | [13] | [14] | [17]

C[N+](C)(C)CCCCCCCCCC[N+](C)(C)C
inactive: [1] | [2] | [3] | [4] | [5] | [6] | [7] | [8] | [10] | [11] | [12] | [13] | [14] | [17]

C[N+]1(CC2COC(c3ccccc3)(c3ccccc3)O2)CCCCC1 (stereo not drawn)
inactive: [1] | [2] | [3] | [4] | [5] | [6] | [7] | [9] | [10] | [14] | [17] | [19]
active: [11] 26.6 µM | [12] 29.8 µM | [13] 26.6 µM

N[C@H](C(=O)O)[C@@H](O)c1ccc(O)c(O)c1
inactive: [1] | [2] | [3] | [4] | [5] | [6] | [7] | [8] | [9] | [10] | [14] | [17]
active: [11] 13.3 µM | [12] 16.8 µM | [13] 21.1 µM

[Ca+2]
inactive: [1] | [2] | [3] | [4] | [5] | [6] | [7] | [8] | [10] | [11] | [13] | [14] | [17]

CC(C)(C)C(=O)c1ccccc1
inactive: [20] | [2] | [3] | [4] | [5] | [6] | [7] | [8] | [9] | [10] | [11] | [12] | [13] | [14]

C=CCCC(=O)O
inactive: [1] | [2] | [3] | [4] | [5] | [6] | [7] | [8] | [9] | [10] | [11] | [13] | [14]
